GBA enhancer: GBA activity enhancers in patient fibroblasts, primary screen, cell-based. activation, % at 10 µM. L444P Gaucher fibroblasts, 4-MU-glucoside fluorescence, 3 days. Lysosomal acid glucosylceramidase (Homo sapiens), P04062. AID 784, 2007. 0.44% of 30,000 active; in the data active = activation above about 65%
Target sequence (P04062 whole entry L483P): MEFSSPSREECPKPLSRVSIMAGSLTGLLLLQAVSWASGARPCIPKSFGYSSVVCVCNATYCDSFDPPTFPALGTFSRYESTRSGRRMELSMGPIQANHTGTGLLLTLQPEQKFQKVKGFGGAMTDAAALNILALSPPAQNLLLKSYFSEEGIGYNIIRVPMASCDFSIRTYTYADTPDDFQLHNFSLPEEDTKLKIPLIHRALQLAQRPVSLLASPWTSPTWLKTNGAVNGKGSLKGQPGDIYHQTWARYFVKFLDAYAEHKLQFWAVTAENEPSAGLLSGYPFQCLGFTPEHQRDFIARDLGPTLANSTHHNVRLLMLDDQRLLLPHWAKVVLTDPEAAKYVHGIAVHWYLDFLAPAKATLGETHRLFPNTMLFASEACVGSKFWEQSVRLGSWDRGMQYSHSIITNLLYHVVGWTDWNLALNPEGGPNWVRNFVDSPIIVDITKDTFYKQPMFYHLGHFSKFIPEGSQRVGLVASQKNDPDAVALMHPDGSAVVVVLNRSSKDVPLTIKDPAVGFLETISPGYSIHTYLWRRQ
Of the large screens only hits and unclear results are named; the others gave an inactive call. This excerpt belongs to a sample that is enriched for hits.

Cn1c(=O)cc(OCC(=O)N2CCN(Cc3ccc4c(c3)OCO4)CC2)c2ccccc21	none
CN(C)CCN=Cc1c(O)n(-c2cccc3ccccc23)c(=O)[nH]c1=O	none
CC1=C(C(=O)N2CCC3(CC2)OCCO3)C2(CCC(C)CC2)OC1=O (stereo unspecified)	none
CC1=CC(=O)C2=C(C)CC(O)C3C(C)C(=O)OC3C12 (stereo unspecified)	none
COc1ccccc1N1CCN(Cc2cccc(OC)c2O)CC1	none
O=c1cccc2n1CC1CC2CN(Cc2cccc(Cl)c2Cl)C1 (stereo unspecified)	GBA enhancer 404.3
O=C1CC(=O)N(c2ccc3c(c2)OCO3)C(=O)N1	GBA enhancer 81.0
CC12CCCCC1=[N+]([O-])CN2O (stereo unspecified)	none
O=C(Cc1ccccc1)Oc1ccccc1N1C(=O)CCC1=O	none
CSc1nnc(C2CCNCC2)n1C	none
